Results: PubChem BioAssay (NCI)
Where “and” joins values, the source holds several entries; their conditions need not be identical. Equal entries are not always repeated. Compounds without any hit were thinned out: in the full panel of roughly 83,000, 20% have a hit.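 Single-dose data. Exposure time 48 hours. Values below 10 considered active.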 Calls of active or inactive are those of the source.

Columns and labels:
Test in all cases: NCI-60 one-dose screen, 48 h (100 = growth as untreated, 0 = no growth, -100 = all killed)
Settings in all cases: 10 µM unless noted
[1] = system: DU-145 prostate
[2] = system: K-562 leukemia
[3] = system: MALME-3M melanoma
[4] = system: MDA-MB-231 breast
[5] = system: RXF 393 renal
[6] = system: SF-268 CNS
[7] = system: SF-295 CNS
[8] = system: SF-539 CNS
[9] = system: UACC-257 melanoma
[10] = system: M14 melanoma
[11] = system: HCT-15 colon
[12] = system: HT29 colon
[13] = system: SNB-75 CNS
[14] = system: SNB-19 CNS
[15] = system: U251 CNS
[16] = system: PC-3 prostate
[17] = system: SK-MEL-5 melanoma
[18] = system: UACC-62 melanoma
[19] = system: LOX IMVI melanoma
[20] = system: SK-MEL-28 melanoma

Measured: growth

C[C@]12CCC3[C@@H](C[C@@H]4SC(Nc5ccccc5)=N[C@@]45CC(=O)CC[C@]35C)[C@@H]1CCC2=O (some centres undefined)
inactive: [6] 27% | [7] 24.2% | [13] 41.5% | [14] 21.9% | [17] 26.3%
active: [1] -14.7% | [2] 1.87% | [3] 8.73% | [4] 5.67% | [5] -63.8% | [8] -44.8% | [9] 3.21% | [10] 0.48% | [11] 1.93% | [12] -55.6% | [15] -82.4% | [16] -16.1% | [18] -1.09% | [19] -58.1% | [20] 1.73%

O=CC1(c2ccccc2)CCN(Cc2ccccc2)CC1
inactive: [1] 106% | [2] 105% | [3] 105% | [4] 104% | [5] 115% | [6] 99.6% | [7] 99% | [8] 106% | [9] 99.5% | [10] 98.8% | [11] 103% | [12] 107% | [13] 102% | [14] 109% | [15] 101% | [16] 98.1% | [17] 110% | [18] 105% | [19] 82.8% | [20] 112%

COc1cc(/C=C\[N+](=O)[O-])ccc1OCc1ccccc1
inactive: [1] 44.3% | [3] 77.9% | [4] 12.5% | [6] 19.4% | [7] 48.7% | [8] 30.8% | [9] 61.8% | [10] 15.5% | [13] 79.2% | [14] 36.5% | [16] 23% | [17] 65.2% | [18] 30.5% | [20] 18.5%
active: [2] 0.133% | [5] -86.1% | [11] -11.7% | [12] 4.62% | [15] 5.01% | [19] -83.3%

O=c1[nH]c(=O)n(Cl)c(=O)n1Cl
inactive: [1] 142% | [2] 109% | [3] 106% and 110% | [4] 99.1% and 113% | [5] 114% and 120% | [6] 108% and 136% | [7] 101% and 114% | [8] 106% and 92.5% | [9] 99.5% and 117% | [10] 103% and 98.4% | [11] 111% and 108% | [12] 106% and 112% | [13] 124% and 105% | [14] 106% and 98.2% | [15] 98.5% and 113% | [16] 98.8% and 98% | [17] 103% and 93.7% | [18] 98.7% and 101% | [19] 109% and 105% | [20] 117% and 122%

CC1(C)N(Nc2ccccc2)C(=O)C2CCCN21 (centres undefined)
inactive: [1] 16.8% | [3] 84.2% | [4] 89.6% | [5] 116% | [6] 39.5% | [7] 84.5% | [8] 89.3% | [9] 89.2% | [11] 44.5% | [12] 65.7% | [13] 50.7% | [14] 95.4% | [15] 85.2% | [17] 97.5% | [18] 21.7% | [20] 79%
active: [2] 8.29% | [10] 10% | [16] 9.48% | [19] 6.21%

CCCCS(=O)(=O)Cl
inactive: [1] 113% | [2] 107% | [3] 108% | [4] 111% | [5] 112% | [6] 108% | [7] 102% | [8] 99% | [9] 110% | [10] 99.1% | [11] 108% | [12] 113% | [13] 93.5% | [14] 110% | [15] 105% | [16] 89.6% | [17] 98.2% | [18] 106% | [19] 99.9% | [20] 107%

CC[C@H](C)[C@H](NC(=O)c1cnccn1)C(=O)N(C)[C@H](C[C@@H](OC(C)=O)c1nc(C(=O)N[C@@H](Cc2ccccc2)C[C@H](C)C(=O)OC)cs1)C(C)C
inactive: [3] 69.6% | [5] 17.4% | [6] 19.4% | [9] 44.3% | [13] 15% | [14] 31.9% | [15] 10.3% | [16] 21.7% | [18] 34.2% | [19] 17.5% | [20] 59.2%
active: [1] 6.92% | [2] 5.13% | [4] -4.71% | [7] -5.89% | [8] -21.9% | [10] -5.51% | [11] 6.99% | [12] -5.79% | [17] 0.869%

COc1ccc2c(c1)c(-c1nc(-c3cn(C)c4ncccc34)cs1)cn2CCCCN1CCOCC1
active: [2] -41% | [3] -59.5% | [4] 5.75% | [5] 0.734% | [7] -48.5% | [10] -66.9% | [11] -42.1% | [12] -87.8% | [15] -55.3% | [18] 3.59% | [19] -78.8% | [20] -93.5%
inactive: [1] 46.8% | [6] 52.8% | [8] 30.8% | [9] 63.5% | [13] 43.6% | [14] 35.1% | [16] 31.3% | [17] 14.5%

N[C@@H](CCC(=O)CCl)C(=O)O
inactive: [1] 105% [20 µM] | [2] 82.9% [20 µM] | [3] 92.5% [20 µM] | [4] 92.2% [20 µM] | [5] 112% [20 µM] | [6] 98.4% [20 µM] | [7] 98.9% [20 µM] | [8] 104% [20 µM] | [9] 99.9% [20 µM] | [10] 95.9% [20 µM] | [11] 93.7% [20 µM] | [12] 94.2% [20 µM] | [13] 66.9% [20 µM] | [14] 93.4% [20 µM] | [15] 96.5% [20 µM] | [16] 100% [20 µM] | [17] 101% [20 µM] | [18] 92.1% [20 µM] | [19] 96.7% [20 µM] | [20] 103% [20 µM]

C[C@]12CCc3sc(Nc4ccc(O)cc4)nc3C1=CC[C@@H]1[C@@H]2CC[C@]2(C)C(=O)CC[C@@H]12
active: [5] -16.2% | [8] -3.84% | [11] -68% | [19] -8.01%
inactive: [1] 10.4% | [2] 10.8% | [3] 29.7% | [4] 35.3% | [6] 58.3% | [7] 52.5% | [9] 73.4% | [10] 58.1% | [12] 10.3% | [13] 41.7% | [14] 64.6% | [15] 19.5% | [16] 39.1% | [17] 62% | [18] 55.8% | [20] 77.9%

C[C@]12CC[C@H]3[C@@H](C[C@@H]4SC(Nc5cccc(F)c5)=N[C@@]45CC(=O)CC[C@]35C)[C@@H]1CCC2=O
inactive: [1] 17.2% | [3] 22.8% | [4] 38.2% | [6] 55.7% | [9] 73% | [10] 44.8% | [13] 18.7% | [14] 62.8% | [15] 15.7% | [16] 19.1% | [17] 32.1% | [18] 37.5% | [20] 39.4%
active: [2] -0.515% | [5] -28.4% | [7] -18.8% | [8] -5.93% | [11] 6.88% | [12] -3.32% | [19] 6.22%

CC1(C)C=Cc2c(ccc3c2[N+]([O-])=C2C3=C[C@@]34NC(=O)[C@]5(CCCN5C3=O)C[C@@H]4C2(C)C)O1
inactive: [1] 43.3% | [3] 82.9% | [4] 48.5% | [5] 32.8% | [6] 53.7% | [7] 52.2% | [8] 51.2% | [9] 68.9% | [10] 61.6% | [11] 46.8% | [12] 24.6% | [13] 62.1% | [14] 50.7% | [15] 35.3% | [16] 45.5% | [17] 19.2% | [18] 64.6% | [19] 27.6% | [20] 71.1%
active: [2] 9.2%

Oc1ccc(O)c(Cl)c1
inactive: [1] 103% | [2] 89.1% and 94.8% | [3] 106% and 103% | [4] 67.3% and 101% | [5] 93% and 113% | [6] 96% and 100% | [7] 103% and 118% | [8] 84.4% and 102% | [9] 88.1% and 102% | [10] 95.7% and 104% | [11] 96.4% and 110% | [12] 103% and 107% | [13] 72.2% and 85.8% | [14] 111% | [15] 94.6% and 101% | [16] 84.3% and 94.2% | [17] 91.3% and 95.2% | [18] 93.9% and 101% | [19] 94.4% and 93.9% | [20] 115% and 122%

C=CCOC(=O)C(Br)CC (centres undefined)
inactive: [1] 108% | [2] 107% | [3] 99.9% | [4] 93.6% | [5] 118% | [6] 106% | [7] 109% | [8] 100% | [9] 104% | [10] 109% | [11] 108% | [12] 110% | [13] 97.1% | [14] 109% | [15] 101% | [16] 95% | [17] 99.3% | [19] 95.8% | [20] 110%
